Only some compounds are listed: those with a hit (about 3.5% of all), similar ones and a draw of the others.
MITF inh: human MITF inhibition, primary screen; 0.91% of 650,000 active; inhibition, % at 2.6 µM; O75030; AlphaScreen MITF homodimerization, bead proximity signal; AID 1259374; in the data active = inhibition above about 50%;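 note: 0% = vehicle wells with protein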
FBW7 activator: activators of human E3 ligase FBW7; Q969H0; AlphaScreen FBW7–phospho-cyclin E peptide binding, activator screen; normalized activity (activation), % at 26.1 µM; 0.13% of 650,000 active; AID 1259310; in the data active = normalized activity above about 1.9%;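 note: purified mutant Fbw7 with reduced substrate affinity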
TEAD-YAP inh: TEAD-YAP interaction inhibition. HEK-TIYL cells, TEAD-Gal4/YAP UAS-luciferase luminescence. inhibition, % at 9.12 µM. 1.4% of 640,000 active. AID 1259422; in the data active = inhibition above about 32%;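 note: 0% = median of test compound wells and 100% = reference inhibitor wells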
GPR151 activ: human GPR151 activation; Q8TDV0; PathHunter beta-arrestin GPR151 cells, luminescence; activation, % at 11.2 µM; 1% of 650,000 active; in the data active = activation above about 4.9%;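 note: 0% = median of compound wells and 100% = cells with positive control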
Target sequence (Q8TDV0 whole entry, looked up): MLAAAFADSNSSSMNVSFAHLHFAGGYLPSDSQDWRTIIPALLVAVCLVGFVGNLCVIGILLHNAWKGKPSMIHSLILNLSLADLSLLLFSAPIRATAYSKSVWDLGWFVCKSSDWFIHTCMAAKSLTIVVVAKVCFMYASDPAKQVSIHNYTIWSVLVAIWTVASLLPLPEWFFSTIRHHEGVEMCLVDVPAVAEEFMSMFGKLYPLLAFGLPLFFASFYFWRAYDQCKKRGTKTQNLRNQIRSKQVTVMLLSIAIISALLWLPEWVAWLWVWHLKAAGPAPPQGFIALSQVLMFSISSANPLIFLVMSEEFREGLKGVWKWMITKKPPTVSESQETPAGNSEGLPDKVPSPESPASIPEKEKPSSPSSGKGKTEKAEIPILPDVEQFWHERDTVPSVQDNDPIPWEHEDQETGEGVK
Numbers without * were called inactive; · = not tested or not shown.

SMILES	MITF inh	FBW7 activator	TEAD-YAP inh	GPR151 activ
C=CCn1c(SCc2c(C)noc2C)nc2scc(C3CC3)c2c1=O	-1.0	0.0	50.2*	0.7
CCc1ccc(Nc2nc(-c3ccccn3)cs2)cc1	14.2	-0.5	40.4*	-3.4
COc1ccc(C(=O)N2CCN(Cc3ccc(SC)cc3)CC2)cc1	36.6	-0.1	42.8*	-1.7
COc1ccc(C2CC(=O)C3=C(C2)NC(C)=C(C(=O)OC(C)C)C3c2ccccc2F)cc1OC (stereo not given)	10.5	0.2	43.3*	0.1
COc1cc(S(=O)(=O)Nc2cc(OC)c(Cl)cc2OC)ccc1Cl	13.2	0.1	50.1*	3.0
CC(/C=N\NC(=O)Cc1cccn1C)=C\c1ccccc1	-4.5	0.0	-8.9	0.9
Fc1ccc2nc(Nc3nc(-c4ccccn4)cs3)sc2c1	33.2	-0.3	52.5*	1.7
COc1ccc(-c2c(C)oc3cc(OS(C)(=O)=O)ccc3c2=O)cc1	3.1	-0.1	36.9*	0.5
O=c1cc2oc3cc(O)c(O)cc3c(-c3ccccn3)c-2cc1O	86.1*	-1.6	5.1	-1.1
Cc1onc(-c2ccccc2)c1C1=N/C(=C\c2ccc(Cl)cc2)C(=O)O1	15.3	0.0	8.1	0.9
CC1Cc2ccccc2N1S(=O)(=O)c1ccc2c(c1)oc(=O)n2C (stereo not given)	-3.4	0.2	49.2*	0.7
Cc1ccc(C(=O)ON2C(=O)c3ccccc3C2=O)cc1	7.3	-0.1	0.3	0.8
CC(NC(=O)Cc1csc(SCC(=O)c2ccccc2)n1)c1ccccc1 (stereo not given)	-9.8	-0.1	8.8	0.5
Cc1nc(C)n(-c2ccc(Nc3cc(-c4nn(-c5ccccc5C#N)cc4-c4ccccc4)ccn3)cc2)n1	19.3	0.0	32.9*	-2.4
COc1ccc(C(=O)/C=C/Nc2cccc(C)c2)cc1	-6.4	0.0	-12.4	-3.8
COc1ccccc1C(=O)N1CCN(Cc2ccccc2[N+](=O)[O-])CC1	-0.4	0.1	1.8	-0.9
Cc1sc2nc(CSCC(=O)NCC(F)(F)F)[nH]c(=O)c2c1C	6.7	0.0	3.1	1.9
CCN(CC)c1ccc(-c2nc3cc(NC(=O)c4ccc(OC)c(OC)c4)ccc3o2)cc1	21.4	2.4*	-21.9	-1.1
c1ccc2c(CN3CCOCC3)cccc2c1	37.7	0.2	7.8	-0.1
Cc1cc(C)n(Cc2ccc(C(=O)N/N=C/c3ccc(O)cc3O)cc2)n1	18.5	-0.8	60.8*	-0.4
N#Cc1cc2cc3c(cc2nc1SCC(=O)NCC1CCCO1)OCCO3 (stereo not given)	4.7	0.1	55.1*	0.7
Cc1ccc2nc(NC(=O)c3ccc([N+](=O)[O-])cc3)sc2c1	17.1	0.3	-12.1	-0.4
Cc1nc(C)c(-c2csc(Nc3cccc(O)c3)n2)s1	10.1	0.0	35.0*	-1.2
CCCCN1C(=O)S/C(=C/c2ccc(OC)cc2)C1=O	-11.2	0.0	-41.1	0.2
Cc1c(C(=O)Nc2ccccc2F)sc2ncnc(N3CCN(c4ccccc4)CC3)c12	16.9	1.9*	-13.3	-0.4
SMILES	MITF inh	FBW7 activator	TEAD-YAP inh	GPR151 activ
Cc1nc(C)n(-c2ccc(Nc3nccc(N(CCO)Cc4ccccc4)n3)cc2)n1	-6.0	-0.1	51.5*	0.7
C=CCNC(=O)c1ccc(S(=O)(=O)c2ccc(F)cc2)c([N+](=O)[O-])c1	13.3	0.0	34.2*	0.8
CCOC(=O)CSC1=C(C#N)C(c2ccc(F)cc2)CC(=O)N1 (stereo not given)	14.7	0.5	41.8*	-2.1
COc1ccccc1-c1coc2cc(OCc3ccc(Cl)cc3Cl)ccc2c1=O	-8.0	0.1	-3.1	-0.5
CC1CCCCN1C(=O)COc1ccc(S(=O)(=O)N2CCCC2)cc1[N+](=O)[O-] (stereo not given)	19.6	0.3	1.6	0.1
COC(=O)C(=O)CC(=O)c1c(C)nn(-c2ccccc2)c1C	12.6	-0.2	-1.8	1.6
CCC1(CCC(=O)NCc2ccc(C)o2)CCC(=O)N1 (stereo not given)	4.0	0.1	5.0	-1.7
O=C(COC(=O)c1ccc([N+](=O)[O-])o1)NC(=O)Nc1ccc2c(c1)OCCO2	-2.9	0.0	37.4*	-0.1
Cc1cccc(N2CCN(C(=O)c3ccc4c(c3)NC(=O)CS4)CC2C)c1 (stereo not given)	15.8	0.7	60.1*	0.3
COc1ccc(-n2c(/C=C/N(C)C)c([N+](=O)[O-])c3ccc(O)c(CN(C)C)c32)cc1	5.4	0.2	37.6*	-0.6
Cc1ccc(-n2nc3ccc(NC(=O)COc4ccccc4)cc3n2)cc1C	-4.2	0.5	-32.2	0.4
CC(=O)N1CCSc2cc(S(=O)(=O)N3CCC(Cc4ccccc4)CC3)ccc21	12.5	0.8	54.5*	0.8
CC(C)(C)NC(=O)Nc1nc(-c2ccc(F)cc2)cs1	-3.6	0.0	-9.2	1.9
Cc1cccc(NC(=O)C2CCCN(S(=O)(=O)c3ccc4c(c3)oc(=O)n4C)C2)c1 (stereo not given)	-0.3	-0.3	-10.8	0.9
Cc1noc(C)c1S(=O)(=O)NCc1ccc2c(c1)CCO2	8.5	0.1	10.6	0.4
COc1ccc(C(=O)Nc2ccc(-c3cn4ccsc4n3)cc2)c(OC)c1	-5.0	2.0*	-15.3	0.3
O=C(NCCO)C(=O)NCC(c1cccs1)S(=O)(=O)c1ccc(Cl)cc1 (stereo not given)	8.4	0.1	12.1	-0.7
COCC(=O)Nc1c(C(C)C)cccc1C(C)C	2.0	0.1	7.0	-0.3
O=C(Cc1ccccc1)Nc1ncc(Cc2ccc(Cl)cc2)s1	-1.4	-0.1	-4.7	0.8
O=C(Nc1ccc(N2C(=O)c3ccccc3C2=O)cc1Cl)c1cccs1	18.2	0.4	-1.5	-2.5
C=CCc1cc(/C=C2/NC(=O)N(CC(=O)Nc3ccc(C)cc3)C2=O)cc(OCC)c1O	-2.5	0.0	23.9	1.3
CCCNC(=O)CSc1nnc2c3ccccc3n(C)c2n1	13.4	0.1	3.1	-0.5
COc1ccc(Cc2cnc(NC(=O)c3sc4ccccc4c3Cl)s2)cc1	-21.9	0.0	48.2*	2.2
Cc1ncn(-c2ccc(Nc3ncc4cccc(-c5cnn(C(C)C)c5)c4n3)cc2)n1	13.1	-0.1	52.1*	0.2
OCCCNc1cc(-c2cccc(C(F)(F)F)c2)nc(-c2ccccn2)n1	18.4	-0.3	33.0*	1.7
SMILES	MITF inh	FBW7 activator	TEAD-YAP inh	GPR151 activ
CC1CN(Cc2ccc(Cl)cc2)CC(C)O1 (stereo not given)	36.8	-0.2	0.0	0.9
COc1cccc(/C=N\NC(=O)c2n[nH]c3c2CCC3)c1	8.8	0.3	36.3*	-1.2
CC(=O)N1CCc2cc(N=Cc3ccc(Cl)cc3)ccc21	-3.6	-0.2	13.2	1.4
CC(=O)Nc1ccnn1C1CCN(Cc2ccc(-c3ccccc3)cc2)CC1	14.0	0.2	-17.4	0.2
CC(C)[C@H](O)C(=O)N1CCN(c2ccc3[nH]ncc3c2)CC1	24.4	-0.1	0.2	-0.6
CC(C)N1CCc2c(sc(NC(=O)c3cc4ccccc4oc3=O)c2C(N)=O)C1	10.3	0.0	61.8*	0.4
CC(C)CN1CCc2nnc(CNC(=O)C3CCCN(C)C3)n2CC1 (stereo not given)	0.3	-0.1	-6.5	-1.5
CC(=O)c1c(C)[nH]c(C(=O)Nc2nc(C)cs2)c1C	-0.6	-0.1	54.2*	-2.0
